Growth data for 21 compounds are collected here from PubChem BioAssay (NCI).

Some test systems named below: HCT-15 colon; HT29 colon; SNB-75 CNS; SNB-19 CNS; U251 CNS; PC-3 prostate; SK-MEL-5 melanoma; UACC-62 melanoma; LOX IMVI melanoma; SK-MEL-28 melanoma.
Holding throughout (assay): NCI-60 one-dose screen, 48 h (100 = growth as untreated, 0 = no growth, -100 = all killed)
Common to all, as to settings: 10 µM

Compounds without any hit were thinned out: in the full panel of roughly 83,000, 20% have a hit.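 Treatment: one concentration, 48 hours, 96-well format. Scoring: percent growth, with anything below 10 considered active.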 Unmarked numbers belong to inactive results. Activity calls are given as the source filed them.

As for `O=C(CSc1nnc(-c2cccnc2SCc2ccccc2)o1)Nc1nc(Cl)cc(Cl)n1`, the growth in the test on HCT-15 colon is 106%; in the test on HT29 colon it was 110%; in the test on SNB-75 CNS it was 85.7%; in the test with SNB-19 CNS, 106%; with U251 CNS, 106%; in the test with PC-3 prostate it was 94.5%. In addition, the growth is 101% with SK-MEL-5 melanoma, 101% in the test on UACC-62 melanoma, 94.9% in the test on LOX IMVI melanoma and 113% in the test on SK-MEL-28 melanoma.
Turning to `N#Cc1ccc(C(=O)CSc2nccc(Nc3ccc(C(=O)O)cc3)n2)cc1`, the growth in the test with HCT-15 colon was 106%; in the test with HT29 colon it was 104%; in the test on SNB-75 CNS, 106%; in the test on SNB-19 CNS, 99%; in the test with U251 CNS, 106%; in the test on PC-3 prostate, 99.5%. The growth in the test on SK-MEL-5 melanoma is 99.1%; in the test with UACC-62 melanoma it was 103%; in the test with LOX IMVI melanoma, 101%; with SK-MEL-28 melanoma it was 110%.
In the case of `COc1ccc2c(c1)C(CC(=O)NN)CCC2` (stereo not given), the growth in the test with HCT-15 colon is 104%; in the test with HT29 colon it was 112%; in the test with SNB-75 CNS, 89.9%; with SNB-19 CNS, 109%; in the test with U251 CNS, 102%; with PC-3 prostate, 100%. For the same compound, the growth is 104% in the test on SK-MEL-5 melanoma, 104% in the test with UACC-62 melanoma, 93.7% in the test with LOX IMVI melanoma and 113% in the test on SK-MEL-28 melanoma.
On to `CC(C)C[C@H](NC(=O)Cn1cccc(CNC(=O)c2ccccc2)c1=O)B(O)O`, for which the growth in the test on HCT-15 colon is 64.7%; in the test on HT29 colon, -0.24% (active); in the test with SNB-75 CNS, -4.6% (active); with SNB-19 CNS, 34.1%; in the test with U251 CNS, 17.2%; in the test on PC-3 prostate, 35.8%. Besides, the growth is -34.3% (active) with SK-MEL-5 melanoma, -17.1% (active) in the test on UACC-62 melanoma, -60.4% (active) in the test on LOX IMVI melanoma and 19.4% in the test on SK-MEL-28 melanoma.
As for `CC(=O)Oc1cc(OC(C)=O)c2ccccc2c1OC(C)=O`, the growth in the test on HCT-15 colon was 81.3%; in the test on HT29 colon, 92.9%; in the test with SNB-75 CNS, 85.7%; with SNB-19 CNS, 93.8%; with U251 CNS, 94%; in the test with PC-3 prostate, 62.6%. Moreover, the growth in the test with SK-MEL-5 melanoma was 60.9%; with UACC-62 melanoma it was 89.9%; in the test on LOX IMVI melanoma it was 48.3%; in the test on SK-MEL-28 melanoma it was 99.5%.
For the compound `c1ccc(CCCCc2ccc3ccccc3n2)cc1`, the growth in the test on HCT-15 colon is 90.1%; in the test on HT29 colon, 87.1%; with SNB-75 CNS, 93.6%; with SNB-19 CNS, 105%; in the test with U251 CNS, 90.6%; with PC-3 prostate, 77.1%. In addition, the growth in the test on SK-MEL-5 melanoma was 109%; in the test on UACC-62 melanoma it was 102%; in the test with LOX IMVI melanoma it was 96.1%; with SK-MEL-28 melanoma it was 104%.
Take `CN(C)CCCOc1cccc(NC2=C(Cl)C(=O)C(Nc3cccc(OCCCN(C)C)c3)=C(Cl)C2=O)c1`: the growth in the test on HCT-15 colon is -19.5% (active); in the test on HT29 colon it was -67.4% (active); in the test on SNB-75 CNS it was 53.8%; in the test with SNB-19 CNS, -42.3% (active); with U251 CNS, -78% (active); in the test with PC-3 prostate, 0.365% (active). Moreover, the growth with SK-MEL-5 melanoma was -96.5% (active); with UACC-62 melanoma it was -72.9% (active); in the test on LOX IMVI melanoma, -82.6% (active); in the test on SK-MEL-28 melanoma, -72.7% (active).
As to `CCCc1nc(C(C)(C)O)c(C(=O)O)n1Cc1ccc(-c2ccccc2-c2nn[nH]n2)cc1`, the growth with HCT-15 colon is 101%; in the test with HT29 colon, 93.6%; in the test with SNB-75 CNS it was 66.9%; in the test with SNB-19 CNS, 102%; in the test with U251 CNS, 103%; in the test with PC-3 prostate it was 95.9%. Moreover, the growth is 110% in the test with SK-MEL-5 melanoma, 94.5% with UACC-62 melanoma, 94.7% in the test with LOX IMVI melanoma and 108% in the test on SK-MEL-28 melanoma.
As to `CCOC(=O)c1cc(C(=O)c2ccc(OC)c(OC)c2)n2ccncc12`, the growth in the test with HCT-15 colon is 89.9%; with HT29 colon, 84.6%; with SNB-75 CNS, 104%; in the test with SNB-19 CNS it was 98%; in the test on U251 CNS, 105%; with PC-3 prostate, 80.6%. The growth in the test on SK-MEL-5 melanoma is 89.4%; in the test with UACC-62 melanoma it was 94%; in the test with LOX IMVI melanoma, 77.7%; with SK-MEL-28 melanoma, 115%.
On to `COc1ccc(-c2onc(N)c2-c2cc(OC)c3c(c2)OCO3)cc1`, for which the growth in the test on HCT-15 colon is 23.9%; in the test on HT29 colon, 7% (active); in the test on SNB-75 CNS, 17.7%; in the test on SNB-19 CNS, 52.8%; in the test with U251 CNS it was 18.6%; in the test on PC-3 prostate, 61.4%. Besides, the growth with SK-MEL-5 melanoma was 1.27% (active); with UACC-62 melanoma, 42.7%; in the test with LOX IMVI melanoma it was 34.7%; with SK-MEL-28 melanoma it was 47.4%.
On to `CCn1c(SCc2ccc(C)cc2)nnc1-c1nn(-c2ccc(Cl)cc2Cl)c(-c2ccc(Cl)cc2)c1C`, for which the growth in the test with HCT-15 colon is 11.6%; in the test on HT29 colon it was 2.65% (active); in the test on SNB-75 CNS it was 23.3%; with SNB-19 CNS, 22.1%; in the test with U251 CNS, 14.4%; in the test on PC-3 prostate, 5.63% (active). The growth is -92.3% (active) in the test with SK-MEL-5 melanoma, 21.2% in the test on UACC-62 melanoma, 7.19% (active) in the test with LOX IMVI melanoma and 30.3% with SK-MEL-28 melanoma.
For the compound `NS(=O)(=O)Oc1ccc(-c2ccc3sccc3c2)cc1`, the growth in the test on HCT-15 colon was 103%; in the test with HT29 colon, 107%; with SNB-75 CNS, 97.3%; with SNB-19 CNS it was 101%; in the test on U251 CNS, 88.8%; with PC-3 prostate it was 96.5%. The growth was 95.9% with SK-MEL-5 melanoma, 61.6% with UACC-62 melanoma, 95.2% with LOX IMVI melanoma and 97.6% in the test with SK-MEL-28 melanoma.
Take `CC[C@@H](C(=O)[C@H](C)[C@H](O)[C@@H](C)[C@H]1O[C@H]([C@@H](CC)C(=O)N(CC)CC)CC[C@H]1C)C1O[C@]2(C=C[C@@H](O)[C@]3(CC[C@@](C)([C@H]4CC[C@](O)(CC)[C@H](C)O4)O3)O2)[C@H](C)C[C@@H]1C` (stereo not given in full): the growth in the test with HCT-15 colon was 9.17% (active); in the test with HT29 colon, 13.8%; with SNB-75 CNS, 6.47% (active); in the test on SNB-19 CNS it was 12.8%; with U251 CNS, 24.2%; in the test with PC-3 prostate, 3.64% (active). The growth was -74.7% (active) in the test on SK-MEL-5 melanoma, 14.3% in the test with UACC-62 melanoma, 31% with LOX IMVI melanoma and 27% in the test on SK-MEL-28 melanoma.
Regarding `Cc1c(Cl)cccc1NC(=O)CCCl`, the growth was 110% in the test on HCT-15 colon; 95.4% in the test with HT29 colon; 98.1% in the test on SNB-75 CNS; 96.7% in the test on SNB-19 CNS; 91% with U251 CNS; 94.3% with PC-3 prostate. The growth in the test on SK-MEL-5 melanoma was 104%; in the test on UACC-62 melanoma it was 93.2%; in the test on LOX IMVI melanoma, 101%; in the test with SK-MEL-28 melanoma, 108%.
For `Clc1ccc(/C=C2\CCCC3C2=Nc2ccccc2NC3c2ccc(Cl)cc2)cc1` (stereo not given), the growth in the test on HCT-15 colon is 63.7%; in the test on HT29 colon it was 16%; in the test on SNB-75 CNS it was 88.2%; with SNB-19 CNS it was 92%; in the test with U251 CNS, 20.8%; in the test on PC-3 prostate it was 77.3%. For the same compound, the growth in the test on SK-MEL-5 melanoma was 88.7%; with UACC-62 melanoma it was 74.2%; with LOX IMVI melanoma it was -27.5% (active); in the test on SK-MEL-28 melanoma it was 101%.
Consider `Cc1ccc(/C=C/C(=O)C(=O)/C=C/c2ccc(C)cc2)cc1`, for which the growth in the test with HCT-15 colon is 95.5%; in the test on HT29 colon, 91.4%; in the test on SNB-75 CNS it was 90.4%; in the test on SNB-19 CNS it was 103%; in the test on U251 CNS, 93%; with PC-3 prostate, 92.2%. The growth in the test on SK-MEL-5 melanoma was 106%; in the test on UACC-62 melanoma, 96.7%; in the test with LOX IMVI melanoma, 89.3%; in the test with SK-MEL-28 melanoma, 108%.
`O=C(Nc1ccc(NS(=O)(=O)c2ccc(F)cc2)cc1)C12CC3CC(CC(C3)C1)C2`: the growth in the test with HCT-15 colon is 86.8%; with HT29 colon, 89.6%; in the test with SNB-75 CNS, 90%; in the test on SNB-19 CNS, 93.7%; with U251 CNS it was 91.3%; in the test with PC-3 prostate, 78.8%. Moreover, the growth was 93.9% with SK-MEL-5 melanoma, 92.4% in the test on UACC-62 melanoma, 92.2% with LOX IMVI melanoma and 99.9% with SK-MEL-28 melanoma.
`COc1cc(C2CC(c3ccccc3)=NN2C(C)=O)cc(OC)c1OC` (stereo not given): the growth was 25.6% in the test on HCT-15 colon; 11.4% in the test on HT29 colon; -17.1% (active) in the test with SNB-75 CNS; 49% in the test with SNB-19 CNS; 27.7% with U251 CNS; 37.3% in the test on PC-3 prostate. Further, the growth in the test on SK-MEL-5 melanoma was 35.3%; in the test with UACC-62 melanoma it was 44.6%; in the test with LOX IMVI melanoma it was 41.7%; in the test with SK-MEL-28 melanoma it was 59.3%.
Turning to `NC(CSC(c1ccccc1)(c1ccccc1)c1cccc2ccccc12)C(=O)O` (stereo not given), the growth in the test with HCT-15 colon is 102%; in the test with HT29 colon, 113%; with SNB-75 CNS, 87.6%; in the test with SNB-19 CNS, 84.9%; in the test with U251 CNS, 93%; in the test with PC-3 prostate, 84.3%. Moreover, the growth with SK-MEL-5 melanoma was 82.6%; with UACC-62 melanoma, 90.4%; with LOX IMVI melanoma it was 96.9%; in the test on SK-MEL-28 melanoma, 93.7%.
As to `CC[C@@H]1NC(=O)[C@H]([C@H](O)[C@H](C)C/C=C/c2ccc(CN3C(=O)CCCC3=O)cc2)N(C)C(=O)[C@H](C(C)C)N(C)C(=O)[C@H](CC(C)C)N(C)C(=O)[C@H](CC(C)C)N(C)C(=O)[C@@H](C)NC(=O)[C@H](C)NC(=O)[C@H](CC(C)C)N(C)C(=O)[C@H](C(C)C)NC(=O)[C@H](CC(C)C)N(C)C(=O)CN(C)C1=O`, the growth in the test on HCT-15 colon was 19.5%; in the test on HT29 colon, -24.8% (active); in the test on SNB-75 CNS, 56.7%; in the test with SNB-19 CNS it was 60.7%; in the test with U251 CNS, 60.2%; in the test with PC-3 prostate, 37.3%. Besides, the growth with SK-MEL-5 melanoma was 23.2%; in the test with UACC-62 melanoma, 59.4%; in the test with LOX IMVI melanoma, 1.01% (active); in the test with SK-MEL-28 melanoma it was 46.3%.
Consider `COc1ccc(-c2cc(-c3ccccc3)nc(SCCCC(=O)NO)n2)cc1`, for which the growth was 10.8% in the test with HCT-15 colon; 5.87% (active) in the test on HT29 colon; -20.1% (active) with SNB-75 CNS; 10.6% with SNB-19 CNS; -24.5% (active) in the test with U251 CNS; 9.65% (active) in the test on PC-3 prostate. Moreover, the growth in the test with SK-MEL-5 melanoma is -57.8% (active); in the test on UACC-62 melanoma it was -65.9% (active); in the test with LOX IMVI melanoma, -65.4% (active); with SK-MEL-28 melanoma, 19.2%.
